Laboratory results: PubChem BioAssay (NCATS)
Results filed as inconclusive are left out. Activity calls are given as the source filed them. Calls come from the whole dose curve.

Columns and labels:
Details in all cases: outcome: dose series up to 57.1 µM unless noted
[1] = Primary qHTS for inhibitors of SARS-S pseudo-typed particle cell entry (AID 1479145); note: nearly all actives have a fitted effect of over 45% in size
[2] = Primary qHTS for Huh7 cytotoxicity: counterscreen for inhibitors of MERS-S pseudotyped particle cell entry (AID 1479147)
[3] = Primary qHTS for inhibitors of MERS-S pseudo-typed particle cell entry (AID 1479149); note: nearly all actives have a fitted effect of over 60% in size

Measured: outcome

CC(C)CCC(=O)O[C@H]1CC[C@H]2[C@@H]3CCC4=CC(=O)CC[C@]4(C)[C@H]3CC[C@]12C
inactive: [1] | [2] | [3]

C[N+]1(C)CCCCC1COC(=O)C(O)(c1ccccc1)c1ccccc1 (stereo unspecified)
inactive: [1] | [2] | [3]
